# Data from the supplement of paper PMC13380429.
# Tested on: Vero E6 infected with SARS-CoV-2
# Test: SARS-CoV-2 infection rate relative to infected DMSO; higher = more infection, active = 60 or less
# Conditions: 24 h
row,SMILES,SARS-CoV-2 infection rate
1,O=[N+]([O-])c1c(Nc2cc(F)cc(Cl)c2)ccc2nonc12 (10 µM),94.5% (inactive)
2,CNc1ncnc2c1ncn2[C@@H]1O[C@H](CO)[C@@H](O)[C@H]1O [N6-methyladenosine] (10 µM),100% (inactive)
3,C[C@@H]1CN(CCCn2c3ccccc3c3ccccc32)C[C@H](C)N1 [rimcazole] (10 µM),19.5% (active)
4,CN[C@@H]1[C@H](O[C@H]2[C@H](O[C@H]3[C@H](O)[C@@H](O)[C@H](NC(=N)N)[C@@H](O)[C@@H]3NC(=N)N)O[C@@H](C)[C@]2(O)CO)O[C@@H](CO)[C@H](O)[C@H]1O [dihydrostreptomycin] (10 µM),114% (inactive)
5,COc1cc(N)c(Cl)cc1C(=O)OCCCN1CCCCC1 (10 µM),100% (inactive)
6,Cc1ccc2c(=O)c3cccc(CC(=O)O)c3oc2c1C (10 µM),114% (inactive)
7,CC#CCOC(=O)c1c(C)nc2sc3c(c2c1N)CCC(O)C3 (configuration not stated) (10 µM),93% (inactive)
8,O=C1O[C@H](CO)[C@@H](O)[C@H](O)[C@H]1O [gluconolactone] (10 µM),98% (inactive)
9,CC(C)c1ccc(C(=O)c2cccs2)c(SCCCCCCCCN(C)C)n1 (0.833333 µM),94.5% (inactive)
10,O=C(c1ccc(CN2CCOCC2)cc1)N1CCN(C2CC2)CC1 [bavisant] (10 µM),100% (inactive)
11,C[C@@H]1CN(c2c(F)c(F)c3c(=O)c(C(=O)O)cn(C4CC4)c3c2F)C[C@H](C)N1 [orbifloxacin] (10 µM),96.5% (inactive)
12,C1Cc2[nH]nc(-c3nn[nH]n3)c2C1 (10 µM),109% (inactive)
13,CN(CC(=O)O)C(=N)N [creatine] (10 µM),113% (inactive)
14,Cc1ccc(NC(=O)Nc2cc(C(F)(F)F)ccc2F)cc1Nc1ccc2c(c1)NC(=O)/C2=C\c1ccc[nH]1 (10 µM),51.5% (active)
15,CN1C2CCC1CC(OC(c1ccccc1)c1ccc(Cl)cc1)C2 (configuration not stated) (0.833333 µM),98.5% (inactive)
16,CC(=O)Nc1ccc(C(=O)NC(C)(C)C)cc1 (10 µM),106% (inactive)

row,SMILES,SARS-CoV-2 infection rate
1,"Clc1cccc(/C=N/N=C/c2cccc(Cl)c2)c1 [3,3'-dichlorobenzaldazine] (10 µM)",99% (inactive)
2,CCNC1(C(N)=O)CCN(c2ncnc3c2nc(-c2ccccc2Cl)n3-c2ccc(Cl)cc2)CC1 (10 µM),108% (inactive)
3,Cc1cccc(C(=O)NCN2CCN(c3ccccc3C#N)CC2)c1 (10 µM),102% (inactive)
4,CC(C)(C)CC(C)(C)c1ccc(OCCOCC[N+](C)(C)Cc2ccccc2)cc1 [benzethonium] (10 µM),108% (inactive)
5,C/C=C1/[C@H](O[C@@H]2O[C@H](CO)[C@@H](O)[C@H](O)[C@H]2O)OC=C(C(=O)OC)[C@H]1CC(=O)OCCc1ccc(O)c(O)c1 [oleuropein] (10 µM),112% (inactive)
6,c1ccc(Cn2c(N3CCNCC3)nc3ccccc32)cc1 [lerisetron] (10 µM),100% (inactive)
7,Nc1c(-c2cccc(C(F)(F)F)c2)nsc1C(=O)O [amflutizole] (10 µM),108% (inactive)
8,CON [methoxyamine] (10 µM),99% (inactive)
9,CCNC(=O)c1noc(-c2cc(C(C)C)c(O)cc2O)c1-c1ccc(CN2CCOCC2)cc1 (0.833333 µM),94% (inactive)
10,CCC(CC)Nc1cc(C)nc(Oc2c(C)cc(C)cc2C)c1C (10 µM),100% (inactive)
11,c1ccc(C(NCc2cccnc2)(c2ccccc2)c2ccccc2)cc1 (10 µM),104% (inactive)
12,CC(O)(C(=O)Nc1ccc(S(=O)(=O)c2ccccc2)cc1)C(F)(F)F (configuration not stated) (10 µM),78% (inactive)
13,O=C(O)c1ccc(OCCn2ccnc2)cc1 [dazoxiben] (10 µM),99% (inactive)
14,CCOc1cc2ncc(C#N)c(Nc3ccc(F)c(Cl)c3)c2cc1NC(=O)/C=C/CN(C)C [pelitinib] (10 µM),110% (inactive)
15,CCOC(=O)OC(C)OC1=C(C(=O)Nc2ccccn2)N(C)S(=O)(=O)c2ccccc21 (configuration not stated) [ampiroxicam] (10 µM),102% (inactive)
16,COc1cc2c(cc1OC)CN(CCc1ccc(NC(=O)c3cccc4c(=O)c5cccc(OC)c5[nH]c34)cc1)CC2 [elacridar] (10 µM),102% (inactive)
